Compound activity deposited in PubChem BioAssay by several laboratories.
Cdc25B block: human M-phase inducer phosphatase 2 inhibition; P30305; inhibition, %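 (compounds tested at 10 µM final in the well)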; recombinant Cdc25B, OMFP fluorescence Ex485/Em525; actives 0.1% (n = 65,000); in the data active = inhibition above about 50%
Hsp90 block: displaces geldanamycin probe from tumor Hsp90. P07900. NCI-N417 lysate Hsp90, Cy3B-geldanamycin FP displacement. inhibition, % at 30 µM. actives 0.35% (n = 64,000);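 active = inhibition above 50%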;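 also: 0% = tracer plus lysate wells and 100% = tracer alone without lysate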
PKA inh: inhibitors of human protein kinase A; PKA Kemptide phosphorylation, Kinase-Glo ATP luminescence; inhibition, % at 6 µM; actives 0.1% (n = 65,000);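 active = inhibition above the screen-wide mean inhibition plus 3 SD, cut at about 21% in these data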
ROCK2 inh: inhibitors of human Rho kinase 2 | O75116 | purified ROCK2, Kinase-Glo ATP depletion luminescence | inhibition, % at 6 µM | actives 0.35% (n = 60,000);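 active = inhibition above the screen-wide mean inhibition plus 3 SD, cut at about 18% in these data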;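 also: plate controls were DMSO wells for no effect and Y-27632 control wells after no-enzyme background subtraction for full effect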
DUSP1 inh: human dual specificity phosphatase 1 inhibition. recombinant MKP-1, OMFP hydrolysis fluorescence. inhibition, %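 (compounds tested at a single concentration somewhere between 10 and 100 µM)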. actives 0.15% (n = 65,000). AID 374;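 active = inhibition above about 50%, limit read from the data; inconclusive = inhibition over screen mean plus 3 SD, below that limit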;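 also: 0% = DMSO max control wells and 100% = wells with enzyme stopped by NaOH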
Target sequence (P28562 whole entry, looked up): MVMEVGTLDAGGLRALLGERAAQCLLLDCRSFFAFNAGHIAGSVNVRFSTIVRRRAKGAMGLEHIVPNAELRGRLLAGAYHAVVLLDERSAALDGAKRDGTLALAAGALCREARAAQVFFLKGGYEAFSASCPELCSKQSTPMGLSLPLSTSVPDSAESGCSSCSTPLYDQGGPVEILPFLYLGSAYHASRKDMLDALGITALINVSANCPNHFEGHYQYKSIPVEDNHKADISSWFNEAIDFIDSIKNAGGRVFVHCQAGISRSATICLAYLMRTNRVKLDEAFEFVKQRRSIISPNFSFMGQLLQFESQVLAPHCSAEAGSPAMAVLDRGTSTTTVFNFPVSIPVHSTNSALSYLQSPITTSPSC
SKBR3 24h inh: SK-BR-3 proliferation inhibitors; viability, % at 10 µM; AID 847; SK-BR-3 viability, CellTiter-Glo ATP luminescence, 24 h; active compounds read low; actives 0.47% (n = 41,000);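 active = viability at or below the median of all test compounds minus 3 SD, in both replicates if run twice, cut at about 45% in these data; inconclusive = duplicate replicates that disagree with each other; inactive = viability above that cutoff in every replicate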;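 also: 100% = median untreated cell wells and 0% = median positive control drug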
Starred values were filed as active, the others as inactive; ? = inconclusive; . = no result given. The list is not random: actives were taken first. Their share in the collection is about 1%.

SMILES	Cdc25B block	Hsp90 block	PKA inh	ROCK2 inh	DUSP1 inh	SKBR3 24h inh
c1ccc2sc(SCc3ccc(-c4nnco4)cc3)nc2c1	1	91*	1	2	7	.
CC1CCCCC1NC(=O)c1cn(C)c2ccc(S(=O)(=O)N3CCCC3)cc2c1=O (stereo unspecified)	10	1	-10	-11	30	43*
O=C(CSc1n[nH]c(-c2ccncc2)n1)NCCc1ccccc1	-5	-1	20	7	6	79
COCCSc1nnc(NC(=O)Cc2ccccc2OC)s1	-2	-3	6	4	-10	87
Cc1cc(NS(=O)(=O)c2ccc(OCCNS(C)(=O)=O)cc2)no1	-2	-2	3	3	-2	97
Cc1cc(NC(=O)CSc2nc3sc4c(c3c(=O)n2C)CCCC4)no1	5	-2	14	11	-6	.
COC(=O)c1[nH]c2ccc(Cl)cc2c1NC(=O)C1CC1	84*	-7	5	-6	-8	77
Nn1c(SCC(=O)Nc2ccc(F)cc2)nnc1C1CCCCC1	1	-2	-4	2	-18	83
O=C(O)c1ccc2c(c1)N(Cc1ccccc1)C(=O)c1ccccc1S2=O (stereo unspecified)	66*	1	0	2	2	.
O=C(c1cccc(N2C(=O)C3CC=CCC3C2=O)c1)N1CCCCCC1 (stereo unspecified)	-6	-2	16	5	15	.
Oc1c(CN2CCc3ccccc3C2)cc(Cl)c2cccnc12	-10	0	5	-4	3	.
Cc1cccc(NC(=O)CSc2n[nH]c(-c3ccncc3)n2)c1	13	-2	21*	17	-4	103
COc1ccc(CCC(=O)Nc2nc3c(s2)CN(C)CC3)cc1OC	2	0	-1	109*	16	.
N#Cc1c(/N=C/c2ccco2)sc2c1CCCCC2	-4	-3	6	25*	0	94
Cc1ccc2c(c1)N(CC(=O)O)C(=O)CO2	-2	-1	6	.	8	.
Cc1nc(N2CCN(Cc3ccccc3)CC2)nc2c1C(=O)CC(c1ccco1)C2 (stereo unspecified)	-7	-7	4	4	6	96
CCn1c(CSc2nnc(-c3cccnc3)n2-c2ccccc2C)nc2cc(C(=O)O)ccc21	-2	145*	1	1	13	.
O=C(O)c1cc(S(=O)(=O)Nc2ccc3oc(=O)sc3c2)ccc1O	16	43	6	7	10	89
CNC(=O)c1ccccc1NC(=O)c1cccc(S(=O)(=O)N2CCC(C)CC2)c1	2	0	10	10	1	43*
CCn1c(SCC(=O)NCc2ccco2)nc2c1c(=O)n(C)c(=O)n2C	-12	-3	-10	-3	-20	42*
C=CCN1CCc2c(cc(O)c(O)c2Cl)C(c2ccccc2)C1 (stereo unspecified)	.	76*	.	.	.	.
COc1cc(N=Cc2ccc([N+](=O)[O-])cc2)c2ncccc2c1	.	-1	.	.	.	.
COc1ccc(/C(O)=C2/C(=O)C(=O)N(CCCN(C)C)C2c2cccnc2)cc1 (stereo unspecified)	-3	-1	3	-2	-2	96
CN(C(=O)c1cccc(N2C(=O)C3CC=CCC3C2=O)c1)C1CCCCC1 (stereo unspecified)	-7	3	9	21*	18	.
Cc1ccccc1N1C(=O)CC(Sc2nnc(-c3ccccc3)o2)C1=O (stereo unspecified)	6	25	-2	3	-24	4.5*
SMILES	Cdc25B block	Hsp90 block	PKA inh	ROCK2 inh	DUSP1 inh	SKBR3 24h inh
Cn1c(C(=O)O)c(CC(=O)NCC2COc3ccccc3O2)c2ccccc21 (stereo unspecified)	3	-2	2	2	-11	52
CCOC(=O)Nc1sc(C)nc1-c1ccccc1	-16	-2	10	2	-3	.
O=C1c2ccccc2-c2n[nH]c3cccc1c23	.	21	.	.	.	.
CCOc1ccc(NCC(=O)Nc2ccc(C)cc2C)cc1	14	52*	3	3	-12	85
CC(C)(C)NS(=O)(=O)c1ccc(CCC(=O)N2CCOCC2)cc1	-11	-6	8	.	7	69
CCc1nnc(NC(=O)c2cccc(C(=O)Nc3nnc(CC)s3)n2)s1	5	-2	1	-1	2	42*
C=CCn1c(SCC(=O)c2ccc(O)c(O)c2)nnc1-c1ccccc1OC	9	71*	2	5	6	99
O=C(CSc1n[nH]c(-c2ccncc2)n1)c1ccccc1	-14	-1	43*	105*	24	85
CCOc1ccc(-c2nc(-c3ccccc3)no2)cc1OCC	-16	-3	5	5	9	.
CS(=O)(=O)c1nc(-c2cccs2)cc(C(F)(F)F)n1	9	.	9	.	6	22*
NC(=O)CN1CCN(c2ccccc2F)CC1	-13	2	7	0	-3	.
COc1ccc(C(C(=O)OC(C)CN(C)C)c2ccccc2)cc1 (stereo unspecified)	-18	0	6	5	-3	.
Cc1ccc2nc(N3CCN(Cc4ccc(F)cc4)C3=O)c(C)cc2c1	-5	-5	-2	0	7	83
CC(C)CN1C(=O)NC(NC(=O)c2ccco2)(C(F)(F)F)C1=O (stereo unspecified)	7	94*	-5	0	4	98
COCCN(CCOC)S(=O)(=O)c1ccc(C(=O)Nc2nc(-c3ccncc3)cs2)cc1	-3	1	12	19*	9	77
O=S(=O)(NC1CCc2ccccc21)c1ccc(S(=O)(=O)N2CCCC2)cc1 (stereo unspecified)	2	92*	-3	0	-13	80
CCc1cc2c(=O)c(-c3nc4ccccc4[nH]3)coc2cc1OC(=O)N1CCOCC1	19	-4	7	4	5	96
O=S(=O)(c1cccc(-c2nnco2)c1)N1CCCC1	-5	91*	3	2	6	.
O=C(O)/C=C/c1ccc(O)c(O)c1	-14	53*	1	3	4	114
c1coc(CNc2ncnc3nc[nH]c23)c1	-7	-4	17	25*	6	.
CC(NC(=O)COc1cccc(Br)c1)C(=O)O (stereo unspecified)	-11	-2	4	5	8	90
COCCN(CCOC)S(=O)(=O)c1ccc(C(=O)Nc2nc(C)c(C(C)=O)s2)cc1	-4	-4	-5	-3	4	96
COc1ccc(CN2CC(C(=O)NCCCN3CCOCC3)CC2=O)cc1 (stereo unspecified)	65*	0	8	-1	22	84
Cc1cc(NC(=O)CCCS(=O)(=O)c2nc(-c3cccs3)cc(C(F)(F)F)n2)no1	-1	1	10	5	-8	37*
COc1ccc2c(Cl)c(-c3nnc(SCC(N)=O)n3C)sc2c1	-14	-1	3	0	-1	.
COc1cccc(NC(=O)N2CCC(C(N)=O)(N3CCCCC3)CC2)c1	-10	-1	6	6	2	40*
CC1Cc2ccccc2N1C(=O)Cn1nnc(-c2ccccc2NC(=O)C2CCC2)n1 (stereo unspecified)	-1	-1	7	.	-20	.
